The source of these data is PMC12864922, “TDP-43 directly inhibits mRNA accumulation in neurites through modulation of mRNA stability”.

Whole data set: some 9,900 sequences, median “r (bound/input frequency ratio)” near 0.7, cut for the highest 2% near 6.5. What follows is part of a selection rich in the highest values, with near analogues and random picks from the rest.

B1: ENSMUSG00000061578.1482|Ksr2 (ssRNA)
RNA: GGGAGUUCUACAGUCCGACGAUCGCUUCGAUAUCCGCAUGCUAGAUGGGUAGGUGGGUGGAUGCAUAGGCAAGUAGAUGAAUGAAUAUGUGGGUAGAAGGGUGAGUGGGUGGAUGAAUGGAUGGAUAGGUUGGUAGGUUAAUGUAUUCGUGGAUGGGUGAAUGGAUGGAUGGAUAGAUAGAUGGGAAGGUGGAUGGACAGAUGGAUGGAUGGAUAGAUAGAUGGACAGGUGGUUGGUGGAUAAAUGAGUGAAUGAUUAUGUUGAUAGAUAUGUGGGUAGGCUGAAUGGGUGAAUGGAUAGAUCCUCUUGCGGUCGCACUAGUGUGGAAUUCUCGGGUGUCAAGG
B2: ENSMUSG00000061578.1479|Ksr2 (ssRNA)
RNA: GGGAGUUCUACAGUCCGACGAUCGCUUCGAUAUCCGCAUGCUAUGAAUGAAUGGAUGAAUGGAUGGGUAGGUGGGUGGAUGCAUAGGCAAGUAGAUGAAUGAAUAUGUGGGUAGAAGGGUGAGUGGGUGGAUGAAUGGAUGGAUAGGUUGGUAGGUUAAUGUAUUCGUGGAUGGGUGAAUGGAUGGAUGGAUAGAUAGAUGGGAAGGUGGAUGGACAGAUGGAUGGAUGGAUAGAUAGAUGGACAGGUGGUUGGUGGAUAAAUGAGUGAAUGAUUAUGUUGAUAGAUAUGUGGGUAGGCUGAACUCUUGCGGUCGCACUAGUGUGGAAUUCUCGGGUGUCAAGG
B3: ENSMUSG00000061578.1485|Ksr2 (ssRNA)
RNA: GGGAGUUCUACAGUCCGACGAUCGCUUCGAUAUCCGCAUGCUAUGCAUAGGCAAGUAGAUGAAUGAAUAUGUGGGUAGAAGGGUGAGUGGGUGGAUGAAUGGAUGGAUAGGUUGGUAGGUUAAUGUAUUCGUGGAUGGGUGAAUGGAUGGAUGGAUAGAUAGAUGGGAAGGUGGAUGGACAGAUGGAUGGAUGGAUAGAUAGAUGGACAGGUGGUUGGUGGAUAAAUGAGUGAAUGAUUAUGUUGAUAGAUAUGUGGGUAGGCUGAAUGGGUGAAUGGAUAGAUCGAUGACUGGAUGGAGGGUCUCUUGCGGUCGCACUAGUGUGGAAUUCUCGGGUGUCAAGG
B4: ENSMUSG00000061578.1484|Ksr2 (ssRNA)
RNA: GGGAGUUCUACAGUCCGACGAUCGCUUCGAUAUCCGCAUGCUAGGUGGAUGCAUAGGCAAGUAGAUGAAUGAAUAUGUGGGUAGAAGGGUGAGUGGGUGGAUGAAUGGAUGGAUAGGUUGGUAGGUUAAUGUAUUCGUGGAUGGGUGAAUGGAUGGAUGGAUAGAUAGAUGGGAAGGUGGAUGGACAGAUGGAUGGAUGGAUAGAUAGAUGGACAGGUGGUUGGUGGAUAAAUGAGUGAAUGAUUAUGUUGAUAGAUAUGUGGGUAGGCUGAAUGGGUGAAUGGAUAGAUCGAUGACUGGAUGCUCUUGCGGUCGCACUAGUGUGGAAUUCUCGGGUGUCAAGG
B5: ENSMUSG00000061578.1483|Ksr2 (ssRNA)
RNA: GGGAGUUCUACAGUCCGACGAUCGCUUCGAUAUCCGCAUGCUAUAGGUGGGUGGAUGCAUAGGCAAGUAGAUGAAUGAAUAUGUGGGUAGAAGGGUGAGUGGGUGGAUGAAUGGAUGGAUAGGUUGGUAGGUUAAUGUAUUCGUGGAUGGGUGAAUGGAUGGAUGGAUAGAUAGAUGGGAAGGUGGAUGGACAGAUGGAUGGAUGGAUAGAUAGAUGGACAGGUGGUUGGUGGAUAAAUGAGUGAAUGAUUAUGUUGAUAGAUAUGUGGGUAGGCUGAAUGGGUGAAUGGAUAGAUCGAUGACCUCUUGCGGUCGCACUAGUGUGGAAUUCUCGGGUGUCAAGG
B6: ENSMUSG00000061578.1486|Ksr2 (ssRNA)
RNA: GGGAGUUCUACAGUCCGACGAUCGCUUCGAUAUCCGCAUGCUAGGCAAGUAGAUGAAUGAAUAUGUGGGUAGAAGGGUGAGUGGGUGGAUGAAUGGAUGGAUAGGUUGGUAGGUUAAUGUAUUCGUGGAUGGGUGAAUGGAUGGAUGGAUAGAUAGAUGGGAAGGUGGAUGGACAGAUGGAUGGAUGGAUAGAUAGAUGGACAGGUGGUUGGUGGAUAAAUGAGUGAAUGAUUAUGUUGAUAGAUAUGUGGGUAGGCUGAAUGGGUGAAUGGAUAGAUCGAUGACUGGAUGGAGGGUGGGUGACUCUUGCGGUCGCACUAGUGUGGAAUUCUCGGGUGUCAAGG
B7: ENSMUSG00000061578.1480|Ksr2 (ssRNA)
RNA: GGGAGUUCUACAGUCCGACGAUCGCUUCGAUAUCCGCAUGCUAAAUGGAUGAAUGGAUGGGUAGGUGGGUGGAUGCAUAGGCAAGUAGAUGAAUGAAUAUGUGGGUAGAAGGGUGAGUGGGUGGAUGAAUGGAUGGAUAGGUUGGUAGGUUAAUGUAUUCGUGGAUGGGUGAAUGGAUGGAUGGAUAGAUAGAUGGGAAGGUGGAUGGACAGAUGGAUGGAUGGAUAGAUAGAUGGACAGGUGGUUGGUGGAUAAAUGAGUGAAUGAUUAUGUUGAUAGAUAUGUGGGUAGGCUGAAUGGGUGCUCUUGCGGUCGCACUAGUGUGGAAUUCUCGGGUGUCAAGG
B8: ENSMUSG00000061578.1481|Ksr2 (ssRNA)
RNA: GGGAGUUCUACAGUCCGACGAUCGCUUCGAUAUCCGCAUGCUAUGAAUGGAUGGGUAGGUGGGUGGAUGCAUAGGCAAGUAGAUGAAUGAAUAUGUGGGUAGAAGGGUGAGUGGGUGGAUGAAUGGAUGGAUAGGUUGGUAGGUUAAUGUAUUCGUGGAUGGGUGAAUGGAUGGAUGGAUAGAUAGAUGGGAAGGUGGAUGGACAGAUGGAUGGAUGGAUAGAUAGAUGGACAGGUGGUUGGUGGAUAAAUGAGUGAAUGAUUAUGUUGAUAGAUAUGUGGGUAGGCUGAAUGGGUGAAUGGACUCUUGCGGUCGCACUAGUGUGGAAUUCUCGGGUGUCAAGG
B9: ENSMUSG00000061578.1478|Ksr2 (ssRNA)
RNA: GGGAGUUCUACAGUCCGACGAUCGCUUCGAUAUCCGCAUGCUAGAUUUGUGAAUGAAUGGAUGAAUGGAUGGGUAGGUGGGUGGAUGCAUAGGCAAGUAGAUGAAUGAAUAUGUGGGUAGAAGGGUGAGUGGGUGGAUGAAUGGAUGGAUAGGUUGGUAGGUUAAUGUAUUCGUGGAUGGGUGAAUGGAUGGAUGGAUAGAUAGAUGGGAAGGUGGAUGGACAGAUGGAUGGAUGGAUAGAUAGAUGGACAGGUGGUUGGUGGAUAAAUGAGUGAAUGAUUAUGUUGAUAGAUAUGUGGGUAGCUCUUGCGGUCGCACUAGUGUGGAAUUCUCGGGUGUCAAGG

Sequence of TDP-43 (Q13148 whole entry): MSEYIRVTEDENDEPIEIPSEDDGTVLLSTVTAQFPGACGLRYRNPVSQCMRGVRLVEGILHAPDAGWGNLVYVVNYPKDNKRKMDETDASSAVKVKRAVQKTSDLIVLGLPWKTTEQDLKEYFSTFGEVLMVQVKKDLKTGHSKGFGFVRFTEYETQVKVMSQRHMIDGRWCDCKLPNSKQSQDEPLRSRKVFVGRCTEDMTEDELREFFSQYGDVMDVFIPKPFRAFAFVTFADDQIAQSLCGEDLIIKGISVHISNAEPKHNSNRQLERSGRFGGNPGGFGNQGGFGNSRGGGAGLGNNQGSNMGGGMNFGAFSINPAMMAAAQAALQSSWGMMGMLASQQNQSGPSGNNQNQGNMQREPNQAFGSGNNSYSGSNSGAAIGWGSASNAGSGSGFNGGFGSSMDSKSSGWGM

The assay has as its target TDP-43 (Homo sapiens, UniProt Q13148 1-414). As to the kind of experiment: RNA Bind-n-Seq with designed 260-mer pool; 25 mM Tris-HCl, 150 mM KCl, 3 mM MgCl2, BSA (printed 500 mg/mL), 20 units/mL SUPERase IN; pH not stated; 500 nM RNA pool, 1 h, 4 C; TDP-43 5, 50, 500 nM; high values mean tight binding. To be noted: protein: recombinant; tags: SBP (GST cleaved off with PreScission; pGEX-GST-SBP). The method in brief:
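An in vitro-transcribed pool of 260-nt 3′ UTR oligos (500 nM) was incubated for 1 h at 4 °C with recombinant SBP-tagged TDP-43 at 5, 50 or 500 nM held on streptavidin beads. The buffer contained 25 mM Tris-HCl, 150 mM KCl, 3 mM MgCl2, BSA and SUPERase IN. Biotin-eluted bound RNA was sequenced, and binding, R, is each oligo's normalized read abundance in the bound sample over that in input.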
For the molecule B1, the binding signal is 7 R (bound/input frequency ratio).
Regarding B2, the binding signal is 5.48 R (bound/input frequency ratio).
Regarding B3, the binding signal was 5.62 R (bound/input frequency ratio).
As for B4, the binding signal was 6.89 R (bound/input frequency ratio).
For the molecule B5, the binding signal was 4.53 R (bound/input frequency ratio).
In the case of B6, the binding signal is 5.39 R (bound/input frequency ratio).
For B7, the binding signal was 7.65 R (bound/input frequency ratio).
As for B8, the binding signal was 5.98 R (bound/input frequency ratio).
As for B9, the binding signal was 4.77 R (bound/input frequency ratio).
